This is an account of results in PubChem BioAssay.

The source made the active and inactive calls.

Assay [1] relates to Plasmodium falciparum Sir2 (PF13_0152, Sir2A). Put plainly: pfSir2 binders on small-molecule microarrays, primary screen, biochemical, small-molecule microarray, 635 nm fluorescence (AID 1098).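 Note: score merges spot fluorescence intensity with its signal-to-noise ratio.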 The note with it: small-molecule microarray binding, fluorescence 635 nm; higher = more signal.
Assay [2] is described as follows: small-molecule microarray binders of probe aDKK1, primary screen, biochemical, biotinylated probe, 635/667 nm fluorescence (AID 1099).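 Note: score merges 667nm spot fluorescence with signal to noise across triplicate slides; reference of the scale not given here.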 The note with it: higher = more signal.
Assay [3] is described as follows: small-molecule microarray binders of probe aCHRDL2, primary screen, biochemical, biotinylated probe, 635/667 nm fluorescence (AID 1100). The note with it: higher = more signal.
A short description of assay [4]: splicing luciferase reporter signal modulators, primary screen, spliceosome inhibition project, cell-based, HEK293, splice +/- reporter (AID 1101).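 Note: HEK293 cells carrying a splicing-competent luciferase reporter gene; test concentration not given here.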 The note with it: luminescence, 24 h, higher = more signal, called active from +8 up or from −8 down. On the technique in general: In a reporter assay the amount or activity of a reporter protein is the signal.
Assay [5] addresses Fibroblast growth factor 10 (Homo sapiens) (UniProt O15520). The experiment in a line: FGF10 binders on small-molecule microarrays, primary screen, biochemical, small-molecule microarray, 635 nm fluorescence (AID 1102). The note with it: FGF10 binding, fluorescence 635 nm, higher = more signal.
Assay [6] has as its system glycogen synthase kinase-3 (GSK3A per assay name; protocol says GSK3B). The experiment in a line: GSK3 binders on small-molecule microarrays, primary screen, biochemical, small-molecule microarray, 635 nm fluorescence, GSK3A (AID 1103). Note: the record names both GSK3A and GSK3B. The following applies: small-molecule microarray binding, fluorescence 635 nm; higher = more signal.
Assay [7] addresses Epidermal growth factor receptor (Homo sapiens) (UniProt P00533). Put plainly: EGFR binders on small-molecule microarrays, primary screen, biochemical, small-molecule microarray, 635 nm fluorescence (AID 1104).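 Note: score merges 667 nm emission intensity with spot signal to noise over triplicate slides.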 The note with it: EGFR binding, higher = more signal.
The target of assay [8] is Follistatin-related protein 3 (Homo sapiens) (UniProt O95633). The experiment in a line: FSTL3 binders on small-molecule microarrays, primary screen, biochemical, small-molecule microarray, 635 nm fluorescence (AID 1105).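 Note: score merges emission near 667 nm and signal to noise per printed spot across three slides.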 The note with it: FSTL3 binding, higher = more signal.
Assay [9] deals with Dickkopf-related protein 1 (Homo sapiens) (UniProt O94907). The experiment in a line: DKK1 binders on small-molecule microarrays, primary screen, biochemical, small-molecule microarray, 635 nm fluorescence scan (AID 1106).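 Note: score merges emission near 667 nm with signal to noise over three replicate slides.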 The following applies: DKK1 binding, higher = more signal.
Assay [10] concerns Inhibin beta A chain (activin A). The experiment in a line: INHBA (activin A) binders on microarrays, primary screen, biochemical, small-molecule microarray, 635 nm fluorescence scan (AID 1107).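 Note: mouse activin A protein probed at 4.33 µg/mL on printed slides; score merges bound-protein fluorescence near 667 nm with spot signal-to-noise.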 The following applies: small-molecule microarray binding, higher = more signal.

Chain of Epidermal growth factor receptor (Homo sapiens) (P00533 whole entry, looked up): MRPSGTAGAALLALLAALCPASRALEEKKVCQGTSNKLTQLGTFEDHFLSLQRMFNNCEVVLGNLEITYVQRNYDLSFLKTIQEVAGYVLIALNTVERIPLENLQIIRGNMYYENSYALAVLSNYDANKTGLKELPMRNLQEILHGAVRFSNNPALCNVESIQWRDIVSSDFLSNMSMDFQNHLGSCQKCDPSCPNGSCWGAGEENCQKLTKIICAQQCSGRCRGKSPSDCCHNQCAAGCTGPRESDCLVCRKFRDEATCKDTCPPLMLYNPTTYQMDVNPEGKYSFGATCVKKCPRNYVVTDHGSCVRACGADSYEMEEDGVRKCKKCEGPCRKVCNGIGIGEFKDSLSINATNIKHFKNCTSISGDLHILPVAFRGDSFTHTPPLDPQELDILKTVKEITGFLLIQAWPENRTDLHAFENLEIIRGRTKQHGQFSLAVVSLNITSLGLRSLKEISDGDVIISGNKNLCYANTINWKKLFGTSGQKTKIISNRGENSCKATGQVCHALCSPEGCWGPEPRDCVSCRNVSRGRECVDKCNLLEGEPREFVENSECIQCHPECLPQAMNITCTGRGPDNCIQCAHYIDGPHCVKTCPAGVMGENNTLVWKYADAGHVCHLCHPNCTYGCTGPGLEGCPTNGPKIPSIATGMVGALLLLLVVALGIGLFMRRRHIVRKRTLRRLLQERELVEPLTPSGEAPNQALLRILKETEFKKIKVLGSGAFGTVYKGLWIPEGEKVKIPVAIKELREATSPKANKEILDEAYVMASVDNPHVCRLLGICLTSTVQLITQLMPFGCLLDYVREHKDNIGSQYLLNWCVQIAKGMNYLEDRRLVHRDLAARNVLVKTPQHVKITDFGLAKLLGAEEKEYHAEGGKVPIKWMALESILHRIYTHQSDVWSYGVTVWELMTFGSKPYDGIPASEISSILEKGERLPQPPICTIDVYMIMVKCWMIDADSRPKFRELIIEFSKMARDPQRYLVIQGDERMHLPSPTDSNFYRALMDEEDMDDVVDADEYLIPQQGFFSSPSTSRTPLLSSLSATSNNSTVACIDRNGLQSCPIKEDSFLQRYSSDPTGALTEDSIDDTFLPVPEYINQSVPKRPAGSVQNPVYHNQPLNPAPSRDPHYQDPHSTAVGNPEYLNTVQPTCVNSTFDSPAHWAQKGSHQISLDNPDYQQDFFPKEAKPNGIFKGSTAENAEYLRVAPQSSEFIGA
Chain of Fibroblast growth factor 10 (Homo sapiens) (O15520 whole entry, looked up): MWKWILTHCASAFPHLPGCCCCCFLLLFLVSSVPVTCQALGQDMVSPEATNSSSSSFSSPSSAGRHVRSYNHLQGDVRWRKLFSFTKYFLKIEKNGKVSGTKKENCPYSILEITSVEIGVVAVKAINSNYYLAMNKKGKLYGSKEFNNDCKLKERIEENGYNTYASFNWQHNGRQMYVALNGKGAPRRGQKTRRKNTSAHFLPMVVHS
Chain of Follistatin-related protein 3 (Homo sapiens) (O95633 whole entry, looked up): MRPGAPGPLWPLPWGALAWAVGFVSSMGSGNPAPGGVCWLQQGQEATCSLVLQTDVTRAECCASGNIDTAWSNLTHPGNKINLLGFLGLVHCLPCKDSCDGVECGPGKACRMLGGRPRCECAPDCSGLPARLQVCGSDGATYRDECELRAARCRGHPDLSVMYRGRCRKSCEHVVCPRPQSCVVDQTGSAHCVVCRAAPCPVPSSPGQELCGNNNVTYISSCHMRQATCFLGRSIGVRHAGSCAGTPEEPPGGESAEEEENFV
Chain of Dickkopf-related protein 1 (Homo sapiens) (O94907 whole entry, looked up): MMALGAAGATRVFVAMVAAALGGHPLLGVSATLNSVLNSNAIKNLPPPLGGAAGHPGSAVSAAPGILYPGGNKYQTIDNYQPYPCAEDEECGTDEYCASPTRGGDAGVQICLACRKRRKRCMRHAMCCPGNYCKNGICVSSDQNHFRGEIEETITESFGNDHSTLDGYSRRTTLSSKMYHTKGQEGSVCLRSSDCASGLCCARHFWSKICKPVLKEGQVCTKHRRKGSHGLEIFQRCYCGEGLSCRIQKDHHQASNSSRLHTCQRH

Turning to `CN1C(=O)C2C=CC(C(O)c3ccco3)N(Nc3ccccc3)C2C1=O` (stereo not given), the composite z-score in [1] is 0.307; in [2] it was 0.44; in assay [3] it was 0.338; in assay [5], 0.953; in [6] it was 0.386; in assay [7], 0.466. The composite z-score stood at 0.523 in [8], 0.519 in assay [9] and 1.16 in assay [10]. Moreover, in assay [4], the z-score is 0.883 (inactive).

In the case of `CC1CC/C=C\[C@H]2OC34C=CCN(C(C)(C)C)C(=O)[C@H]3N(CCO)C(=O)[C@@H]4C2C(=O)O1` (stereo not given in full), the composite z-score in assay [1] was -0.103; in assay [2], -0.404; in assay [3], 0.51; in assay [5] it was -0.98; in [6], -0.496; in assay [7] it was -1.33. Further, the composite z-score is -0.755 in [8], -0.739 in [9] and -0.0663 in [10]. Moreover, the z-score in assay [4] is 0.851 (inactive).

Take `CC(C)(C)OC(=O)CC[C@]1(C(=O)N2CCOCC2)N=C(c2ccc(OCCCO)cc2)O[C@H]1c1ccccc1N=[N+]=[N-]`: the composite z-score in assay [1] is 1.5; in [2], 0.653; in assay [3] it was 0.854; in assay [5] it was 1.18; in assay [6], 1.2; in [7], -0.0405. Moreover, the values for the composite z-score in assay [8], in assay [9] and in assay [10] were 0.0265, 0.283 and 0.936, respectively. The z-score in assay [4] is -0.921 (inactive).

`CCC[C@@H]1C[C@@]1(CCC)[C@@H](NC(=O)c1ccccc1)c1cccc(Cl)c1`: the composite z-score is -0.12 in assay [1]; 2 in assay [2]; 0.958 in assay [3]; 0.905 in [5]; 1.09 in assay [6]; 0.446 in assay [7]. For the same molecule, the composite z-score in [8] is 0.644; in assay [9], -0.202; in [10], 1.08. The z-score in assay [4] was 0.444 (inactive).

For `CC(C)C[C@@H]1NC(=O)[C@@H]2C[C@H](C(=O)NCc3ccc(F)cc3)[C@H](c3cccc(OCCO)c3)N2C1=O`, the composite z-score in assay [1] is 1.52; in assay [2], -0.23; in [3] it was 0.0811; in [5], 1.2; in assay [6], 0.615; in assay [7], 0.284. Besides, the composite z-score in assay [8] is 0.946; in assay [9] it was 0.322; in assay [10], -0.19. For the same molecule, in [4], the z-score is -0.177 (inactive).

For `O=C(c1ccccc1)N1Cc2ccccc2C[C@@]2(COC(c3ccc(OCCCO)cc3)=N2)C1=O`, the composite z-score came to 1.5 in assay [1]; 0.298 in [2]; 0.657 in [3]; 1.1 in assay [5]; 1.29 in assay [6]; 0.0545 in assay [7]. Besides, the composite z-score in assay [8] stood at 0.796; in assay [9], 0.146; in assay [10] it was 0.7. Also, the z-score in [4] is 0.372 (inactive).

In the case of `COCCOC(=O)N1C(=O)[C@@]2(c3ccccc31)[C@H](c1ccccc1OCCO)N1[C@H](c3ccccc3)[C@H](c3ccccc3)OC(=O)[C@H]1[C@@H]2C(=O)N1CCN(c2ncccn2)CC1`, the composite z-score in assay [1] was 1.21; in [2], 0.386; in [3], 0.72; in assay [5], 0.357; in assay [6] it was 0.852; in assay [7], 0.792. Besides, the composite z-score was 0.555 in assay [8], 0.471 in [9] and -0.0468 in [10]. Moreover, the z-score in assay [4] is -0.869 (inactive).

As to `CCOC(=O)[C@H]1C/C=C/C[C@H](C(=O)OCC)C(=O)O[C@H]2[C@@H](OC)O[C@H](CO)[C@@H](OC(=O)c3c(OC)cccc3OC)[C@@H]2OC1=O`, the composite z-score was 0.615 in [1]; -0.0451 in assay [2]; 0.152 in assay [3]; 0.803 in assay [5]; 0.62 in assay [6]; -0.13 in assay [7]. The composite z-score in [8] stood at 1.16; in assay [9], 0.764; in assay [10] it was 0.837. The z-score in assay [4] is 0.837 (inactive).

Take `CCOC(=O)C[C@H]1[C@H](OC(=O)c2cc3ccccc3oc2=O)[C@@H](NC(=O)c2ccccc2)c2cc(OCCCO)ccc2N1C(=O)c1ccc2ccccc2n1`: the composite z-score in [1] is 0.485; in [2] it was -0.128; in assay [3], -0.446; in assay [5], 0.72; in [6], 0.228; in assay [7], 0.536. For the same molecule, the composite z-score is 1.11 in assay [8], 0.425 in assay [9] and 0.344 in [10]. Further, in [4], the z-score was 0.0189 (inactive).

Consider `C[N+](C)(C)CCCCNC(=O)[C@H]1C[C@H]2C(=O)N3CCC[C@H]3C(=O)N2[C@H]1c1cccc(OCCO)c1`, for which the composite z-score was 0.501 in assay [1]; 0.0086 in assay [2]; 0.314 in [3]; 0.489 in [5]; -0.415 in [6]; -0.142 in [7]. Besides, the values for the composite z-score in assay [8], in assay [9] and in assay [10] were 1.14, 1.32 and 1.08, respectively. In assay [4], the z-score is 0.717 (inactive).

Regarding `C=C[C@H](CO)NS(=O)(=O)c1ccc(Br)cc1`, the composite z-score is 0.54 in [1]; 0.867 in [2]; -0.54 in assay [3]; 0.335 in assay [5]; 0.526 in assay [6]; 0.393 in [7]. The figures for the composite z-score in [8], in assay [9] and in assay [10] were 0.695, 0.751 and 0.84, respectively. The z-score in assay [4] was -0.0902 (inactive).

Take `CC(C)OC(=O)C=C1C[C@@H](c2ccccn2)O[C@@H](c2ccccn2)O1`: the composite z-score was -0.152 in assay [1]; -0.778 in [2]; -1.68 in assay [3]; 0.627 in assay [5]; 0.201 in assay [6]; 0.891 in [7]. The composite z-score in assay [8] was found to be 1.1; in assay [9], 1.47; in assay [10], 1.21. Further, in assay [4], the z-score was 1.08 (inactive).

Take `CNS(=O)(=O)c1ccc(C)cc1`: the composite z-score in [1] is 0.3; in [2], -0.0385; in assay [3] it was -0.446; in [5], 0.648; in [6], 0.674; in assay [7], 0.434. Further, the composite z-score in assay [8] is 0.688; in assay [9] it was 1.14; in [10], -1.89. For the same molecule, the z-score in [4] was -1.07 (inactive).

For `CCCc1cc2c(n1Cc1cc(F)cc(F)c1)C(C)C1CN(C(=O)c3ccccc3)C(C)(C(=O)OC)C21` (stereo not given), the composite z-score in [1] is 1.01; in [2], 1.28; in assay [3], 1.33; in [5] it was 1.21; in assay [6] it was 1.07; in [7] it was 0.0159. Further, the composite z-score in [8] was 0.899; in assay [9], 0.215; in assay [10] it was 1.27. Moreover, the z-score in assay [4] is -3.1 (inactive).

As to `CC(C)NC(=O)[C@@H]1c2ccccc2C(=O)N(C2Cc3ccccc3C2)[C@H]1c1ccc(CO)cc1`, the composite z-score in assay [1] is 0.959; in assay [2], 0.172; in [3] it was 0.749; in assay [5], 0.16; in [6], 0.726; in assay [7], -0.477. The figures for the composite z-score in [8], in [9] and in [10] were 0.0389, -0.224 and 0.175, respectively. Also, the z-score in [4] was -0.535 (inactive).

In the case of `C=C[C@@H](COC(=O)OC(C)(C)C)N(Cc1ccc(OC)cc1)S(=O)(=O)c1ccc(Br)cc1`, the composite z-score in assay [1] is 0.487; in assay [2], -0.189; in [3], 0.166; in assay [5] it was 0.541; in assay [6], 0.632; in assay [7], 0.691. In addition, the composite z-score in assay [8] came to 1; in assay [9], 0.513; in assay [10], 0.841. In assay [4], the z-score was 0.255 (inactive).
